In ChEMBL document CHEMBL3433997, “St. Jude Leishmania screening dataset” (2016):
“And” between values parts separate entries of the source, which are not always exact repeats. Equal values may be shown once.

Legend:
Type in all cases: functional
[1] = molecular target: Solute carrier family 2, facilitated glucose transporter member 1 (Homo sapiens) (UniProt P11166); assay: ST_JUDE_LEISH: Cytotoxicity at 2uM final concentration against transgenic Leishmania Mexicana promastigotes LmGLUT1 that are glucose transport deficient and complemented with the human glucose transporter GLUT1. Activity is measured by DNA content using SYBR green in vitro
[2] = molecular target: Hexose transporter 1 (Plasmodium falciparum) (UniProt O97467); assay: ST_JUDE_LEISH: Cytotoxicity at 2uM final concentration against transgenic Leishmania Mexicana promastigotes LmPfHT that are glucose transport deficient and complemented with the Plasmodium falciparum hexose transporter. Activity is measured by DNA content using SYBR green in vitro
[3] = molecular target: Glucose transporter (Leishmania mexicana) (UniProt O61059); assay: ST_JUDE_LEISH: Cytotoxicity at 2uM final concentration against transgenic Leishmania Mexicana promastigotes LmGT2 that are glucose transport deficient and complemented with the L. Mexicana glucose transporter 2. Activity is measured by DNA content using SYBR green in vitro

Sequence of Solute carrier family 2, facilitated glucose transporter member 1 (Homo sapiens) (P11166 whole entry): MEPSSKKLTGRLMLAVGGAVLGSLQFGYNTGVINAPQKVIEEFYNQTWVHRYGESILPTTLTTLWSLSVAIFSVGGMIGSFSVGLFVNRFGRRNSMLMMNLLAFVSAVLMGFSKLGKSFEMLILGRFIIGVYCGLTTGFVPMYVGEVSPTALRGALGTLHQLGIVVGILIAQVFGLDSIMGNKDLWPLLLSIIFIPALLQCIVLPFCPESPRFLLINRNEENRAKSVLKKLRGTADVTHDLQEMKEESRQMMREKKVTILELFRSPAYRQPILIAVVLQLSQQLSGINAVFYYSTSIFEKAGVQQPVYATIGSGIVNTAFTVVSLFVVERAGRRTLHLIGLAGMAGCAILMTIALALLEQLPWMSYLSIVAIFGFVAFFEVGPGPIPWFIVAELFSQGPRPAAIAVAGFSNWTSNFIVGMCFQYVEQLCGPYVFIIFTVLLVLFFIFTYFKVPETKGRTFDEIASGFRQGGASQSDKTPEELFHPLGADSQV

SMILES	inhibition [1]	inhibition [2]	inhibition [3]
Cc1ccc(NC(=O)c2cnc(N3CCN(c4ccncc4)CC3)c(Cl)c2)cc1	42.8%	16.1%	17.1%
O=C(NCCc1ccccc1)c1cc(-c2cccnc2)cnc1NCC1CC1	3.62%	6.01%	1.98%
O=C(Nc1cccc(-c2nn3ccccc3c2-c2ccnc(Nc3ccccc3)n2)c1)c1cc(F)ccc1F	4.48%	2.05%	-2.21%
COc1ccc2ncc(C#N)c(CCN3CCC(NCc4ccc5c(c4)NC(=O)CO5)CC3)c2c1	12.7%	9.55%	8.73%
COc1cccc(NC(=O)c2ccc(NCCCN3CC(C)CC(C)C3)c([N+](=O)[O-])c2)c1 (stereo unspecified)	6.83%	2.93%	3.43%
COc1ccc2ncc(Cl)c(CCN3CCC(NCc4ccc5c(n4)NC(=O)CS5)CC3)c2c1	7.16%	11%	2.97%
Cc1cc2nc(N=C3NC4(c5ccccn5)NC(=Nc5nc6cc(C)c(C)cc6[nH]5)NC4(c4ccccn4)N3)[nH]c2cc1C (stereo unspecified)	2.01%	-0.16%	-0.63%
CN(C)CC1c2[nH]c3ccccc3c2CCN1C(=O)Nc1ccc(Cl)c(Cl)c1 (stereo unspecified)	5.56%	7.79%	5.8%
N#Cc1ccc(NC(=O)Nc2ccc(OC(F)(F)F)cc2)cc1	2.17%	1.59%	-0.05%
CN(C)C(C)(C)CN(Cc1ccc(-c2ccc(C(F)(F)F)cc2)cc1)C(=O)Cn1c(CCc2cccc(F)c2F)nc(=O)c2ccccc21	1.52%	0.48%	0.79%
Cc1noc(C)c1-c1cccc(CNCc2ccc(-c3ccc(-c4nc5cc(F)ccc5[nH]4)cc3)cc2)c1	8.14%	6.89%	3.46%
COc1ccc2c(-c3ccccc3)noc2c1	0.37%	0.1%	1.42%
COc1cc2nc(Nc3ccc(C)cc3)nc(Nc3ccc(C)cc3)c2cc1OC	100%	101%	98.1%
CN1CCCN(Cc2cccc(-c3cccc(NC(=O)c4ccc(C#N)cc4)c3)c2)CC1	11%	7.28%	6.98%
Cc1ccc(S(=O)(=O)N2CCN(C(=O)c3cc(-c4ccccc4)n[nH]3)CC2)cc1	4.96%	2.9%	2.37%
Cc1nc2c(c(O)c1Cl)-c1ccc(Oc3cccc(C(F)(F)F)c3)cc1C2=O	2.13% and 1.44%	2.5% and 1.39%	1.75% and 2.09%
C[C@@H](CC1CCCCC1)OC(=O)N(C)[C@H]1CCN(C#N)C1	14%	8.54%	8.86%
COc1cc(Nc2nccc(N3CCC(NC(=O)Nc4cc(C)ccc4C)C3)n2)cc(OC)c1OC (stereo unspecified)	1.64%	1.62%	2.46%
Cc1ccccc1C1CCN(C2CCC(NC(=O)/C=C/c3cc(F)cc(F)c3)CC2)CC1 (stereo unspecified)	-1.34%	-0.51%	-1.77%
O=C(Nc1ccc(Cl)cc1)c1cc(Cl)ccc1NC(=O)C1CCc2ccccc2O1 (stereo unspecified)	5.48%	2.53%	1.56%
COC(=O)C1=CNC=C(C(=O)OC)C1c1ccc(Cl)c([N+](=O)[O-])c1	10.8%	8.44%	6.42%
COc1ccc2nccc([C@@H](O)CN3CCC(NCc4cc5oc(=O)n(C)c5cc4F)CC3)c2c1	0.9%	0.07%	0.86%
Nc1ccc(-c2csc(Nc3ccncc3)n2)cc1	2.7%	1.93%	2.21%
CC(C)Cn1c(Sc2ccc(C#N)c([N+](=O)[O-])c2)nnc1-c1ccccc1Cl	3.45%	4.02%	-0.31%

SMILES	inhibition [1]	inhibition [2]	inhibition [3]
Cc1ccccc1OCCCN1CCN(CC(c2ccc(F)cc2)N2CCN(C(C)C)CC2)CC1 (stereo unspecified)	13.1%	12.5%	14.9%
Cc1ccc(CNc2cc(C(F)(F)F)nc(-c3ccc(S(C)(=O)=O)cc3)n2)cc1	9.86%	11.2%	9.59%
Cc1ccc(C2(C)CC(C)(C)N(C(=O)COc3ccc4ccccc4c3)c3ccccc32)cc1 (stereo unspecified)	-1.77%	-1.69%	1.03%
CC(C)(C)c1ccc(Cn2c(=N)n(CC(=O)c3ccc(-c4ccccc4)cc3)c3ccccc32)cc1	0.71%	-0.1%	-0.07%
Cc1nc2ccc(F)cc2n1C1CCN(C(=O)Cc2ccc(F)c(F)c2)CC1	-1.6%	-1.91%	1.89%
O=C(/C=C/c1ccc(Cl)c(Cl)c1)N1CCCC(CCCN2CCC(c3c[nH]c4ccccc34)CC2)C1 (stereo unspecified)	4.23%	3.51%	-0.35%
CC(C)S(=O)(=O)N1CCN(Cc2ccc3c(c2)nc(NC(=O)c2ccsc2)n3C[C@H](O)c2ccccc2)CC1	2.63%	1%	-0.17%
Cc1ccccc1C1CCN(C2CCC(NC(=O)c3cc(-c4ccccc4)oc3C)CC2)CC1 (stereo unspecified)	-1.06%	0.71%	-1.44%
COc1cc2nccc(Nc3ccc(Oc4ccccc4)cc3)c2cc1OC	3.01%	9.3%	4.02%
CCCN(CCC)CCCN(CCCN(CCC)CCC)c1cc(C)nc(Nc2ccc3cc(Br)ccc3c2)n1	50.9%	35.1%	37.8%
Cn1ccc(-c2cccc(Nc3ccnc4cc(-c5nccs5)ccc34)c2)n1	-0.21%	0.32%	-0.17%
COc1cc(OC)c2c(C)cc(NCCCN3CCOCC3)nc2c1	1.92%	0.95%	-0.42%
Cc1cc(NC(=O)c2cc(Br)ccc2Cl)n(-c2nc(C)c(C)c(=O)[nH]2)n1	-1.92%	-1.98%	-4.55%
CC(Nc1ccnc2cc(Cl)ccc12)c1ccc(S(N)(=O)=O)cc1 (stereo unspecified)	-1.53%	1.3%	2.92%
O=C(NC12CC3CC(CC(C3)C1)C2)C(=O)c1c[nH]c2ccccc12	3.4%	3.09%	1.4%
CN1CCC(NCc2ccc(-c3cccc(-c4nc5ccccc5[nH]4)c3)cc2)CC1	1.67%	2.05%	1.64%
CCc1cc2c3c(N)nc(N)nc3ccc2n1C(CC)CC	71.2%	72.7%	65.2%
CC1CN(CCCn2c3ccccc3c3ccc(C(=O)CCCN(C)C)cc32)CC(C)N1 (stereo unspecified)	1.15%	1.4%	1.24%
CCOC(=O)c1cc(C(=O)NCCCCN2CCC(c3cn(C)c4ccccc34)CC2)ccc1-c1ccc(C(F)(F)F)cc1	2.37%	2.2%	1.11%
O=C(Nc1ccc2c(c1)CCN2C1CCN(Cc2ccc(F)cc2Cl)C1)c1ccco1 (stereo unspecified)	1.66%	0.61%	2.25%
COc1cc2nccc(Nc3cccc(Oc4ccccc4)c3)c2cc1OC	12.8%	14.4%	9.3%
CCOc1ccc(C(=O)Nc2ccc(-c3nc4ccccc4[nH]3)cc2)cc1[N+](=O)[O-]	1.79%	2.52%	1.46%
CN1CCc2cc(Br)c(O)cc2C1Cc1ccccc1Cl (stereo unspecified)	-1.43%	-1.61%	-2.87%
CCN1CCN(c2cc(C)c3cc(NC(=O)c4cncc(Br)c4)ccc3n2)CC1	-0.07%	-1.3%	-2.43%

SMILES	inhibition [1]	inhibition [2]	inhibition [3]
CCN(CC)CCN(Cc1ccc(-c2ccc(C(F)(F)F)cc2)cc1)C(=O)CN1C(CCc2cccc(F)c2F)=NS(=O)(=O)c2ccccc21	-0.85%	-0.42%	-3.12%
CN1CCN(c2ccnc3ccc(NC(=O)c4ccc(Cl)c(Cl)c4)cc23)CC1	-1.88%	0.68%	0.97%
O=C(/C=C/c1c[nH]c2ccccc12)NCCCCCN1CCC(c2c[nH]c3ccccc23)CC1	3%	1.49%	1%
COc1cccc(CN2CCN(C(c3ccccc3)c3ccccc3)CC2)c1O	6.87%	6.03%	2.74%
CC(CO)(CO)NCc1cc2ccc3ccsc3c2c2ccccc12	77.1%	71.3%	48%
COc1ccc(N2CCN(CCCNC(=O)c3ccc(NC(=O)c4cc(Cl)cc(Cl)c4)cc3)CC2)c(OC)c1	4.49%	0.82%	3.87%
CNc1ccc(CNCc2cccc(-c3ccc(-c4nc5ccccc5[nH]4)cc3)c2)cc1	0.78%	-1.69%	-1.34%
CCN(CCCN1CCCC1)c1cc(C)nc(Nc2ccc(Cl)cc2)n1	1.46%	1.37%	-0.13%
CCCC1N=C(N)N=C(N)N1c1cccc(C(F)(F)F)c1 (stereo unspecified)	0.83%	0.06%	0.06%
CCc1ccc(CN2CCCCC(NC(=O)c3cc(-c4ccccc4F)cs3)C2)cc1 (stereo unspecified)	-2.71%	-0.89%	1.12%
COc1ccc(CNC2CCN(C)CC2)cc1-c1ccc(S(=O)(=O)NCc2ccccc2)c(F)c1	-0.66%	-0.53%	-1.2%
CCCCCCn1c(Sc2ccc(C#N)c([N+](=O)[O-])c2)nnc1-c1ccc(Cl)cc1	5.74%	7.85%	2.57%
Cc1cc(N2CCCC2)nc(Nc2ccc(NC(=O)C(C)(C)C)cc2)n1	0.4%	2.7%	-0.65%
COc1ccc(Oc2ccc(Nc3ccnc4ccc(C(F)(F)F)cc34)cc2)cc1OC	7.8%	6.26%	12.3%
O=C(Nc1ccc(F)c([N+](=O)[O-])c1)Nc1cc(C(F)(F)F)ccc1Cl	0.18%	7.68%	1.2%
COc1ccc(CN(C)CCCc2ccc(NC(=O)c3cccc4c(=O)c5cccc(F)c5[nH]c34)cc2)cc1OC	14.2%	9.74%	10.1%
CCCCC([C@@H](Cc1ccc2ccccc2c1)C(=O)N[C@H](C(=O)NC)C(C)(C)C)N(O)C=O (stereo partly specified)	0.96%	-0.31%	2.89%
CCCNCc1ccc(-c2ccc(CN(CC3CCCO3)C(=O)C3CC(=O)c4ccccc43)cc2)nc1 (stereo unspecified)	6.13%	3.74%	3.19%
Cc1cc(=NN=Cc2ccc(F)cc2)c2cccc(C)c2[nH]1	3.22%	2.28%	3.02%
CCn1cc2c3c(cc(C(=O)N[C@@H](Cc4ccccc4)[C@H](O)CNCc4cccc(OC)c4)cc31)N(C)S(=O)(=O)CC2	1.89%	3.02%	2.18%
S=C(Nc1ccc(Cl)cc1)Nc1ccc(Nc2ccccc2)cc1	6.97%	5.37%	5%
COc1ccc(NC(=O)/C=C/c2ccc(-c3ccccc3)cc2)cc1N1CCN(C)CC1	2.62%	3.25%	0.83%
Cc1ccc(NC(=O)c2cccc(CN3CCCN(Cc4cccc(O)c4)CC3)c2)cc1	-0.49%	0.65%	0.25%
COc1cc(NCCCNC(=O)c2ccc(Cl)c(Cl)c2)nc2ccccc12	5.42%	5.69%	5.08%
